Reference: PubChem BioAssay AID588492 (Sanford-Burnham Center for Chemical Genomics, 2011)
Among all 360,000 compounds or so, about 2,300 (0.64%) were called active. For the sample, actives were picked, then their nearest neighbours and some compounds at random. Unmarked numbers belong to inactive results.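 The calls were made as follows: active = compounds giving at least 50% protection of heart cells from peroxide-induced death in the single-dose screen, raw or plate-pattern-corrected value; inactive = the rest.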

assay: cardioprotection against H2O2-induced cell death, primary screen, uHTS, H9c2 cells, ATPLite luminescence (AID 588492); conditions: H9c2 cardiomyocytes, H2O2 injury protection, 2 h, at 20 µM, stronger effect = higher value;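 also: 0% = DMSO wells with peroxide and 100% = DMSO wells without peroxide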

Row | Structure (SMILES) | protection from H2O2 cell death
1 | Cc1ccc2c(c1)=C/C(=C\c1c(O)[nH]c(=O)[nH]c1=O)C(=O)N=2 | 60.8% (active)
2 | C=CC12CN(C)[C@@H]3C4CO[C@H](C[C@H]41)[C@]1(C(=O)Nc4ccccc41)[C@@H]32 (stereo not given in full) | 3.5%
3 | Nc1ccc([N+](=O)[O-])cc1 | -1.6%
4 | O=C1N=c2ccccc2=C/C1=C\c1c(O)[nH]c(=S)[nH]c1=O | 51.8% (active)
5 | NC(=O)Cn1cc(C(=O)c2ccccc2F)c2ccccc21 | 8.7%
6 | O=C(CCNS(=O)(=O)c1ccccc1)Nc1ccc(Cl)cc1C(=O)c1ccccc1 | -9.8%
7 | O=C(NC(c1ccc(Cl)cc1)P(=O)(Oc1ccccc1)Oc1ccccc1)OCc1ccccc1 (stereo not given) | 7.3%
8 | CCn1cc(CN2CCCC(C(=O)c3cccc(C(F)(F)F)c3)C2)cn1 (stereo not given) | -6.7%
9 | CC1C(=O)OC2CCN3CC=C(COC(=O)C(C)(O)C1(C)O)C23 (stereo not given) | 1.6%
10 | CCN1C(=O)C(=Cc2c(C)n(CC(=O)NCC3CCCO3)c3ccccc23)C(=O)N(CC)C1=S (stereo not given) | -2.5%
11 | CCN1CCN(C(=O)Cc2coc3cc(C)cc(C)c23)CC1 | 5.6%
12 | CCCCn1c(=O)c(C(=O)Nc2ccccc2Cl)c(O)c2ccccc21 | 28.7%
13 | CCCCCn1c(=O)c(C(=O)NCc2ccccc2)c(O)c2ccccc21 | 46.9%
14 | O=c1[nH]c(O)c(C=Nc2cc(F)cc(F)c2)c(=O)[nH]1 | 6.4%
15 | CCCCCn1c(=O)c(C(=O)NCc2ccccn2)c(O)c2ccccc21 | 53.7% (active)
16 | COC(=O)C1=C(c2c(C)noc2C)C[C@@H]2CC[C@H]1N2C(=O)NCc1ccc2c(c1)OCO2 | -2.4%
17 | COc1ccccc1N=Nc1c(O)[nH]c(=S)[nH]c1=O | -6.6%
18 | Cc1cccc(OP(=O)(Oc2cccc(C)c2)OC(c2ccccc2)C(F)(F)F)c1 (stereo not given) | -8.9%
19 | CCN1CCN(c2nc3c(c(=O)[nH]2)CCC3)CC1 | 63% (active)
20 | Fc1ccc(C2N3CCCN23)cc1 (stereo not given) | 1.5%
